A selection: hits, their analogues and other compounds. The true share with any hit is near 6.7%.
Pf Dd2 inh = inhibitors of Plasmodium falciparum Dd2 growth; P. falciparum Dd2 growth, SYBR Green, 72 h; active compounds read low; activity change, % at 10 µM; 2.3% of 94,000 active; in the data active = activity change below about -80%; inconclusive = no clear call, values can overlap the other calls
T cruzi growth-1 = T. cruzi proliferation inhibition | AID 624255 | T. cruzi beta-gal in NIH3T3, GalScreen luminescence, 90 h | 5.9% of 77,000 active | inhibition, % at 8.34 µM;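 active = mean inhibition above about 93%, with at least 55% of replicates each passing it, limit read from the data, passing the limit was not always enough; inconclusive = only one of those two conditions holds; inactive = neither condition holds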
C diff growth = inhibitors of Clostridium difficile growth | AID 1259249 | Clostridium difficile clinical isolate growth, OD600, 24 h; active compounds read low | 0.25% of 86,000 active | growth activity, negative = inhibition, % at 16 µg/mL (by protocol);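 active = mean growth activity at or below -80% and every replicate also at or below -80%; inconclusive = mean at or below -80% but some replicate above -80%; inactive = mean growth activity above -80%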;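 note: 0% = DMSO wells and -100% = levofloxacin 16 µg/mL wells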
T cruzi growth-2 = blocks T. cruzi growth in NIH3T3 host cells; shares compounds with T cruzi growth-1; T. cruzi beta-gal in NIH3T3, GalScreen luminescence, 90 h; inhibition, % at 8.35 µM; 72% of 5,600 active; AID 651739;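 active = mean replicate inhibition above about 95% and at least 55% of replicates individually reaching it, limit read from the data; inconclusive = only one of the two criteria is met; inactive = neither criterion is met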
T cruzi growth-3 = blocks T. cruzi growth in NIH3T3 host cells; shares compounds with T cruzi growth-1; T. cruzi beta-gal in NIH3T3, GalScreen luminescence, 90 h; inhibition, % at 2.09 µM; 21% of 5,600 active; AID 651740;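 active = mean inhibition above about 95%, with at least 55% of replicates also reaching it, limit read from the data; inconclusive = meets just one of the two conditions; inactive = meets neither condition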;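 note: plate controls were neutral control median for no effect and positive control median for full effect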
3T3 cytotox = NIH/3T3 (mouse) viability loss; shares compounds with T cruzi growth-1; NIH/3T3 viability, CellTiter-Glo ATP luminescence, 90 h; cytotoxicity (signal decrease), % at 8.35 µM; 14% of 5,600 active; AID 651742;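 active = mean signal decrease across replicates above about 35% based on untreated-well scatter, with enough replicates individually passing, limit read from the data; inconclusive = no rule stated though some were filed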;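 note: 0% = median of neutral control wells and 100% = median of positive control wells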
NIH3T3 tox 2 = NIH/3T3 (mouse) viability loss; 56% of 5,600 active; NIH/3T3 viability, CellTiter-Glo ATP luminescence, 90 h; inhibition, % at 24.9 µM; shares compounds with T cruzi growth-1;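 active = mean loss of cell viability signal at or above a set limit, and enough replicates individually reaching it; inconclusive = meets only the mean limit or only the replicate share; inactive = meets neither condition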;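 note: 0% = median of neutral control wells and 100% = median of positive control wells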
An asterisk follows results filed as active; ? = inconclusive; nt = no result given; ! = not active in a repeat.

SMILES	Pf Dd2 inh	T cruzi growth-1	C diff growth	T cruzi growth-2	T cruzi growth-3	3T3 cytotox	NIH3T3 tox 2
COc1cccc(S(=O)(=O)N[C@@H]2CC[C@H](CCNC(=O)Nc3cc(F)ccc3F)O[C@H]2CO)c1	1	-33	1	nt	nt	nt	nt
CN1c2ccc(Br)cc2[C@H]2[C@H](CCN2S(=O)(=O)c2cccc(F)c2)[C@@H]1CO	32	117*	-12	103*	89	34	23
C[C@H]1CN([C@@H](C)CO)S(=O)(=O)c2ccc(-c3cccc(F)c3)cc2O[C@H]1CN(C)C(=O)Nc1cc(F)ccc1F	-54	112*	6	105*	102*	63*	42*
CCCNC(=O)N(C)C[C@@H]1Oc2ncc(-c3ccccc3F)cc2C(=O)N([C@@H](C)CO)C[C@@H]1C	3	nt	-5	nt	nt	nt	nt
C[C@H]1CN([C@@H](C)CO)C(=O)Cc2cc(NC(=O)Nc3cccc4ccccc34)ccc2O[C@H]1CN(C)C(=O)Nc1ccc(F)cc1	-38	42	-1	nt	nt	nt	nt
CCCNC(=O)N1[C@H](CO)[C@@H]2c3ccccc3N(C(=O)c3ccncc3)C[C@@H]21	20	5	-1	nt	nt	nt	nt
CO[C@@H]1CN(C)C(=O)c2cc(NS(=O)(=O)c3ccccc3)ccc2OC[C@H](C)N(Cc2cccnc2)C[C@@H]1C	-9	24	nt	nt	nt	nt	nt
O=C(NC[C@@H]1N[C@@H](CO)[C@H]1c1ccc(C2=CCCC2)cc1)c1ccccc1	-7	40	6	nt	nt	nt	nt
Cc1ccc(S(=O)(=O)Nc2ccc3c(c2)C(=O)N([C@H](C)CO)C[C@H](C)[C@@H](CN(C)S(=O)(=O)c2ccc(F)cc2)OCCCC[C@@H](C)O3)cc1	-27	nt	-6	nt	nt	nt	nt
CS(=O)(=O)N1[C@@H]2Cn3c(ccc(-c4cccc(F)c4)c3=O)[C@H]1[C@@H](C(=O)N1CCOCC1)[C@@H]2CO	18	-3	-3	nt	nt	nt	nt
C[C@@H]1CCCCO[C@H](CN(C)C(=O)Nc2ccc(F)cc2)[C@@H](C)CN([C@H](C)CO)C(=O)c2cc(NC(=O)NC3CCCCC3)ccc2O1	17	-8	5	nt	nt	nt	nt
CC(C)COC(=O)N(C)C[C@H]1OCc2cnnn2CCCC(=O)N([C@@H](C)CO)C[C@H]1C	4	-1	4	nt	nt	nt	nt
C[C@@H]1CN([C@H](C)CO)C(=O)Cc2cc(NC(=O)Cc3cn(C)c4ccccc34)ccc2O[C@@H]1CN(C)Cc1ccccc1	-24	100*	-14	104*	46	14	40*
CCC(=O)N(C)C[C@H]1Oc2cc(C#CC3CCCCC3)ccc2S(=O)(=O)N([C@H](C)CO)C[C@H]1C	-63	104	-9	nt	nt	nt	nt
CCNC(=O)C[C@@H]1CC[C@@H]2[C@@H](COc3ccc(NC(=O)c4ccc(C(F)(F)F)cc4)cc3C(=O)N2C)O1	-6	16	4	nt	nt	nt	nt
Cc1noc(C)c1NC(=O)N[C@H]1CC[C@H](CC(=O)NCc2ccc(Cl)c(Cl)c2)O[C@@H]1CO	3	-3	nt	nt	nt	nt	nt
Cc1noc(C)c1NC(=O)N(C)C[C@@H]1Oc2ccc(NS(=O)(=O)c3ccccc3)cc2C(=O)N([C@@H](C)CO)C[C@H]1C	-2	30	0	nt	nt	nt	nt
Cc1cccc(S(=O)(=O)N2C[C@@H]3[C@H](c4ccccc42)[C@@H](CO)N3CC2CCCC2)c1	-64	61	50	nt	nt	nt	nt
O=C(C[C@@H]1CC[C@H](NC(=O)Nc2ccc3c(c2)OCO3)[C@@H](CO)O1)NCCCN1CCOCC1	11	-48	-3	nt	nt	nt	nt
COc1ccc(NC(=O)N(C)C[C@@H]2OCCCC[C@H](C)Oc3ccc(NC(=O)C4CCCCC4)cc3C(=O)N([C@@H](C)CO)C[C@@H]2C)cc1	-76	46	3	nt	nt	nt	nt
CC(C)CC#Cc1ccc2c(c1)O[C@H](CN(C)C(=O)c1ccccc1F)[C@@H](C)CN([C@@H](C)CO)S2(=O)=O	-70	103*	8	103*	?	13	105*
CCCNC(=O)C[C@@H]1CC[C@@H]2[C@H](COc3ccc(NC(=O)Nc4cccc(C)c4)cc3C(=O)N2C)O1	-59	18	-2	nt	nt	nt	nt
C[C@H]1CN([C@@H](C)CO)C(=O)c2cc(NC(=O)Nc3ccc(C(F)(F)F)cc3)ccc2O[C@@H]1CN(C)S(=O)(=O)c1cccs1	-8	90	-6	nt	nt	nt	nt
Cc1ccc(S(=O)(=O)N(C)C[C@H]2Oc3cc(-c4cccc(F)c4)ccc3S(=O)(=O)N([C@@H](C)CO)C[C@@H]2C)cc1	-48	124*	1	97*	94	12	38*
COc1ccc(S(=O)(=O)N(C)C[C@@H]2OCCCC[C@H](C)Oc3ccc(NC(=O)Nc4ccc(F)cc4)cc3C(=O)N([C@@H](C)CO)C[C@@H]2C)cc1	-79	116*	2	108*	93	-17	-11
SMILES	Pf Dd2 inh	T cruzi growth-1	C diff growth	T cruzi growth-2	T cruzi growth-3	3T3 cytotox	NIH3T3 tox 2
Cc1ccc(S(=O)(=O)N(C)C[C@H]2Oc3cc(Br)ccc3S(=O)(=O)N([C@@H](C)CO)C[C@H]2C)cc1	10	nt	4	nt	nt	nt	nt
C[C@H]1CN([C@@H](C)CO)C(=O)Cc2cc(NC(=O)CCCCCC(=O)Nc3ccccc3N)ccc2O[C@H]1CN(C)Cc1ccc2c(c1)OCO2	-88*	?	-1	89	16	0	19
C/C=C/c1ccc2c(c1)O[C@@H](CN(C)C(=O)Nc1ccc(F)cc1)[C@H](C)CN([C@@H](C)CO)S2(=O)=O	1	-14	3	nt	nt	nt	nt
CC(C)CC#Cc1ccc2c(c1)O[C@@H](CN(C)C(=O)C1CCCCC1)[C@@H](C)CN([C@@H](C)CO)S2(=O)=O	-43	113*	-6	?	?	2	105*
CN1CCN(C(=O)C[C@@H]2CC[C@H]3[C@@H](COC[C@@H](O)CN3CC3CCCC3)O2)CC1	-3	nt	3	nt	nt	nt	nt
C[C@H]1CCCCO[C@@H](CN(C)C(=O)Nc2ccc(F)cc2)[C@@H](C)CN([C@@H](C)CO)C(=O)c2cc(NC(=O)Cc3ccccc3)ccc2O1	-59	113*	1	67	55	-25	2
CN(C)C(=O)c1cccc(-c2ccc(C3[C@H]4CNC[C@@H]3N4Cc3cccc(C(F)(F)F)c3)cc2)c1 (stereo not given in full)	-41	nt	1	nt	nt	nt	nt
CCCC(=O)N1CC2(C1)CN(C(=O)CC1CC1)[C@H](CO)c1c2c2ccc(OC)cc2n1C	-15	nt	-5	nt	nt	nt	nt
Cc1cccc(-c2ccc([C@H]3[C@H]4CN(S(=O)(=O)c5ccccc5C)CCCCN4[C@H]3CO)cc2)c1	-10	103*	-7	106*	92	2	38*
COCC(=O)Nc1ccc2c(c1)C(=O)N(C)C[C@@H](OC)[C@H](C)CN(Cc1ccccc1C(=O)O)[C@H](C)CO2	14	-62	nt	nt	nt	nt	nt
N#C[C@@H]1[C@@H](c2ccc(C#Cc3cccc(F)c3)cc2)[C@H](CO)N1C(=O)C1CCCC1	-32	97*	4	100*	101*	16	79*

Compound activity deposited in PubChem BioAssay by Broad Institute.
